Source: PubChem BioAssay
KCNQ2 enhance = potentiators of rat KCNQ2 potassium channel | AID 2239 | B-score at 10 µM | CHO-K1 KCNQ2, FluxOR thallium flux fluorescence; stronger effect = higher value | O88943 | hit rate 0.54% among 310,000;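 active = fluorescence ratio B-score at least 3 SD of library B-scores, with initial fluorescence B-score within 3 of them, cut at about 5.3 in these data; same plate scores as AID 2156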;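 note: B-score of peak minus minimum over baseline fluorescence ratio after K+ and Tl+ stimulus; positive B-score means potentiation of KCNQ2 with more thallium influx and brighter signal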
Target sequence (O88943 whole entry, looked up): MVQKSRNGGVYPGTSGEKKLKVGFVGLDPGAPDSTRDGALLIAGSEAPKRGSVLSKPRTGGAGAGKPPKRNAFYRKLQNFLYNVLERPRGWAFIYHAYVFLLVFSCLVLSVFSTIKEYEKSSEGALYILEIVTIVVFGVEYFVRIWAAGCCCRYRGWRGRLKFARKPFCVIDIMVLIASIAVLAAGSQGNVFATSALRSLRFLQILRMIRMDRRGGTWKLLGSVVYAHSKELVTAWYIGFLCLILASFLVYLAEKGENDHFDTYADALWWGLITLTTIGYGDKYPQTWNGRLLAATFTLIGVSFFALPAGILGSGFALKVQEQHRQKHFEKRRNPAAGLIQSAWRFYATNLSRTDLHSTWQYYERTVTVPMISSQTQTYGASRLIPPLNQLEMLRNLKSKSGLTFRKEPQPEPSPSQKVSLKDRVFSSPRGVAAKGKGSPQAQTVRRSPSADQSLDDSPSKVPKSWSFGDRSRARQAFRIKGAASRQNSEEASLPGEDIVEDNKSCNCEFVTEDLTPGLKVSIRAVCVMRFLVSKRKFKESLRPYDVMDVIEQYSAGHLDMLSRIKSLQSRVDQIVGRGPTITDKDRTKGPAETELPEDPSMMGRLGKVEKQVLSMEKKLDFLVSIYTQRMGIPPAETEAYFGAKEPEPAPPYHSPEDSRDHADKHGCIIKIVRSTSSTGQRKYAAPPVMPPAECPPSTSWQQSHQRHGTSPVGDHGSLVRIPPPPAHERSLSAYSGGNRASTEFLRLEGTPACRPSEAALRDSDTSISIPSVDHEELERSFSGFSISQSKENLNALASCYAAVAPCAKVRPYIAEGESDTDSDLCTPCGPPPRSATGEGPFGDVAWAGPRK
KCNQ2 inh = KCNQ2 (rat) channel inhibition. CHO-K1 KCNQ2, FluxOR thallium flux, 20 min; stronger effect = lower value. B-score at 10 µM. hit rate 1.1% among 310,000;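 active = fluorescence ratio B-score at most minus 3 library SDs, with starting brightness B-score within 2 library SDs, cut at about -5.5 in these data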
KCNQ2 block conf = rat KCNQ2 channel inhibition, confirmatory screen | hit rate 57% among 1,000 | KCNQ2-expressing cells, thallium flux; stronger effect = lower value | shares compounds with KCNQ2 inh | activity change, negative = inhibition, % at 10 µM;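 note: 0% = vehicle wells and values are ratio percent relative to vehicle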
KCNQ1 spec = selectivity of KCNQ2 inhibitors against human KCNQ1; activity change, negative = inhibition, % at 10 µM; shares compounds with KCNQ2 inh; AID 493026; hit rate 15% among 1,000; KCNQ1-expressing cells, FluxOR thallium flux fluorescence; stronger effect = lower value;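 active = activity change at least 3 SD of negative controls below their mean in both duplicate wells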;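 note: CHO cells stably transfected with KCNQ1 and depolarized by potassium stimulus; peak minus minimum fluorescence over baseline after thallium addition; 0% = vehicle negative control and -100% = blank without thallium stimulus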
CHO Tl ctr = KCNQ2 inhibitor counter-screen hit in parental CHO cells; thallium flux counter-screen; stronger effect = lower value; activity change, % at 10 µM; hit rate 14% among 1,000; shares compounds with KCNQ2 inh;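 note: 0% = vehicle negative controls with stimulus buffer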
KCNQ2 patch conf = confirmation of rat KCNQ2 potassium channel inhibitors. KCNQ2-expressing cells, automated patch clamp current. hit rate 49% among 550. calls only at 10 µM. AID 588531. shares compounds with KCNQ2 inh
* marks the source's active call; other numbers are inactive results; i = inactive; / = no result shown; + = active, no number. Sampled rows, rich in hits. Any-hit rate of the full collection: about 1.6%. Unless noted, the rule behind the calls is not given here.

SMILES	KCNQ2 enhance	KCNQ2 inh	KCNQ2 block conf	KCNQ1 spec	CHO Tl ctr	others
O=C(Nc1c2c(nn1-c1ccc(F)cc1)CS(=O)C2)c1ccc(Br)o1 (configuration not stated)	0.96	i	/	/	/
Cc1ccc(CN2CCN(/N=C/c3ccc(C(=O)O)cc3)CC2)c(C)c1	-7.3	-7.3*	-26%*	i	i	KCNQ2 patch conf=+
CC(C)OCCCn1c(=O)c2ccccc2n2c(CCC(=O)O)nnc12	1.6	i	/	/	/
O=C(N/N=C/c1ccc(Cl)cc1Cl)C(=O)NC1CC1	0.35	i	/	/	/
CC(C)=CCc1cc([C@@H]2CC(=O)c3ccc(O)c(CC=C(C)C)c3O2)ccc1O	-9	-9*	i	i	i
COc1ccc(C(=O)NC2CC2)cc1OC1CCN(Cc2ccc(F)cc2F)CC1	2.1	i	/	/	/
O=C(COC(=O)C1CCN(c2ccc(C(F)(F)F)cn2)CC1)c1ccccc1Cl	/	i	/	/	/
O=C(CSc1nc2ccccc2c(=O)n1NC(=O)c1ccccc1)c1ccccc1	-12	-12*	-16%*	i	i	KCNQ2 patch conf=+
O=[N+]([O-])c1ccc(Cl)c(/C=N/N2CCN(Cc3ccccc3Cl)CC2)c1	-7.2	-7.2*	i	i	i
CCOc1ccc2nc(SCC(=O)NCc3ccccc3OC)[nH]c2c1	/	i	/	/	/
Cc1ccc(C)c(Nc2nn3c(=O)c4ccc(C(=O)NCc5cccnc5)cc4nc3s2)c1	0.89	i	/	/	/
O=C(NCCNC(=O)c1ccc(-c2ccc(Cl)c(Cl)c2)o1)c1cnccn1	/	i	/	/	/
CCOC(=O)N1CCN(C(=O)CN(c2cccc(C)c2)S(=O)(=O)c2ccc(C)cc2)CC1	1.1	i	/	/	/
COc1ccccc1N1CCN(/N=C/c2cccc(Cl)c2)CC1	-7	-7*	-30%*	i	i	KCNQ2 patch conf=+
COc1cc2c(cc1NC(=O)C(c1ccccc1)c1ccccc1)CCCC2	-7.1	-7.1*	-34%*	i	i	KCNQ2 patch conf=+
Cc1ccccc1NC(=O)CN1CCc2ccccc2C1	/	i	/	/	/
Clc1ccc(CSc2cc3c(nn2)-c2ccccc2CC3)cc1Cl	-8.3	-8.3*	-27%*	i	i	KCNQ2 patch conf=i
CC(C)c1ccc(CN(C(=O)c2cccs2)C2CCS(=O)(=O)C2)cc1 (configuration not stated)	0.05	i	/	/	/
Cc1cccc(Nc2nc(N3CCOCC3)nc(N3CCOCC3)n2)c1	0.48	i	/	/	/
Cc1ccccc1NC(=O)CSc1nc2ccccc2c(=O)n1C	0.07	i	/	/	/
COC(=O)[C@H](C)NC(=O)COc1ccccc1	0.29	i	/	/	/
COc1cc(CN2CCN(Cc3ccc(C(F)(F)F)cc3)CC2)cc(OC)c1OC	0.16	i	/	/	/
O=C1c2oc3ccc(Cl)cc3c(=O)c2C(c2cccc(Br)c2)N1CCO (configuration not stated)	-11	-11*	i	i	i
CCN(c1ccccc1)S(=O)(=O)c1cc2c(cc1C)NC(=O)CO2	/	i	/	/	/
Oc1ccc2ccccc2c1CNc1ccc(Br)cc1	/	i	/	/	/
SMILES	KCNQ2 enhance	KCNQ2 inh	KCNQ2 block conf	KCNQ1 spec	CHO Tl ctr	others
COc1ccc(N(CC(=O)Nc2cccc(N(C)S(C)(=O)=O)c2)S(=O)(=O)c2ccccc2)cc1Cl	0.54	i	/	/	/
COc1ccc(/C(N)=N/OC(=O)CSc2ccc(C)cc2)cc1OC	-9.2	-9.2*	i	i	i
Cc1ccc(NC(=S)N2CCCC(O)C2)cc1 (configuration not stated)	/	i	/	/	/
COc1ccc(C(=O)CCN2CCc3cc(OC)c(OC)cc3C2)cc1	-9.6	-9.6*	-32%*	i	i	KCNQ2 patch conf=i
COc1cccc(CN(C)C(=O)c2ccccc2Sc2ccccc2C#N)c1OC	/	i	/	/	/
CC(C)(C)C(=O)Cn1c(=N)n(Cc2ccccc2Cl)c2ccccc21	/	i	/	/	/
CN(c1ccccc1C(=O)NCc1ccccc1Cl)S(=O)(=O)c1ccccc1	-10	-10*	i	i	i
Clc1ccccc1CSc1cc2c(nn1)-c1ccccc1CC2	-8.1	-8.1*	-19%*	i	i	KCNQ2 patch conf=i
O=C(COc1ccc(F)cc1Cl)Nc1ccccc1C(=O)N1CCCCC1	-8.6	-8.6*	-22%*	i	i	KCNQ2 patch conf=+
CCOP(=O)(OCC)C(NC(=O)Nc1c(C)cc(C)cc1C)c1ccccc1 (configuration not stated)	-9.2	-9.2*	-21%*	i	i	KCNQ2 patch conf=+
CC(Nc1ncnc2sccc12)c1ccccc1 (configuration not stated)	/	i	/	/	/
O=C(O)c1ccccc1C(=O)Nc1c(-c2ccccc2)nc2ccccn12	0.17	i	/	/	/
CN(CC(=O)Nc1ccc(F)cc1Cl)Cc1cccs1	/	i	/	/	/
CCOC(=O)C1CCCN(CC(=O)NC2=Nc3ccccc3N=C(C)C2c2ccccc2)C1 (configuration not stated)	/	i	/	/	/
O=C(COC(=O)/C(=C/c1cccs1)c1cccs1)NC(c1ccccc1)c1ccccc1	-8.6	-8.6*	i	i	i
CCNNC(=O)C(O)(Cc1ccccc1)Cc1ccccc1	/	i	/	/	/
Cn1cc(CC(=O)NCCCN2CCCC2=O)c2ccccc21	0.52	i	/	/	/
CC(NCC(O)COc1ccc2ccccc2c1)c1ccccc1 (configuration not stated)	0.03	i	/	/	/
CN1CCN(c2cc(-c3ccccc3)nc3cc(-c4ccc(F)cc4)nn23)CC1	/	i	/	/	/
C/C=C/c1ccc(OCC(=O)NCc2ccccc2OC)c(OC)c1	-6.7	-6.7*	i	i	i
O=C(OCC(=O)N1CCC(Cc2ccccc2)CC1)c1ccccc1	0.04	i	/	/	/
Cc1sc2ncnc(Oc3ccc(-n4ccnc4)cc3)c2c1C	/	i	/	/	/
CN(C(=O)COC(=O)CNC(=O)c1ccc(Cl)cc1Cl)c1ccccc1	/	i	/	/	/
COC(=O)CC(NC(=O)CN1CCN(c2ccc(F)cc2)CC1)c1cccc(F)c1 (configuration not stated)	0.29	i	/	/	/
Cc1cccc2nc(COc3ccc(Cl)c4cccnc34)cn12	-9.1	-9.1*	-29%*	i	i	KCNQ2 patch conf=+
SMILES	KCNQ2 enhance	KCNQ2 inh	KCNQ2 block conf	KCNQ1 spec	CHO Tl ctr	others
COc1ccc(C(C)=O)cc1CSc1nnnn1-c1ccc(O)cc1	/	i	/	/	/
CCC(CC)C(=O)N1c2ccc(F)cc2CCC1C (configuration not stated)	/	i	/	/	/
N#Cc1cc(-c2ccccc2)nc(N2CCNCC2)n1	0.32	i	/	/	/
CCOC(=O)/C(=N\Nc1cc(C(F)(F)F)ccc1Cl)N(CC)CC	-8.9	-8.9*	i	i	i
Cc1ccc(S(=O)(=O)N2CCOC23CCN(C(=O)C(=O)NCCC(C)C)CC3)cc1	0.02	i	/	/	/
COc1ccc(CNC(=S)Nc2ccccc2-c2ccccc2)cc1	-7.6	-7.6*	-32%*	i	i	KCNQ2 patch conf=+
